PINK1 expr mod – PINK1 expression modulation. PINK1 immunofluorescence, high-content cytometry, 24 h. Potency, µM (titrated, usually from 76.6 µM), for inactives: top-dose activation (PINK1 increase), actives largely listed as activators. actives 0.2% (n = 410,000). AID 624263; active means well fitted activation curve with a large enough effect; inconclusive means small, poorly fitted or top-dose-only effect; cell line not stated here; further: % of control where 0% means no effect; nearly all actives have a fitted effect of over 65% in size
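A stable cell line was treated with compounds at 5 concentrations for 24 hours, with CCCP as control. PINK1 levels and mitochondrial localization were measured by immunofluorescence with mitochondrial, cell and nuclear markers after fixation, read by laser-scanning cytometry.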
12-LOX inh – blocks human arachidonate 12S-lipoxygenase; purified 12hLO, xylenol orange hydroperoxide absorbance; Potency, µM (top dose mostly 108 µM), without a hit: at the top dose activity change, negative = inhibition, actives largely listed as inhibitors; AID 1671190; actives 1.1% (n = 580,000); P18054; further: on the % scale 0 is the no-effect control and ±100 the full control effect
Target sequence (P18054 whole entry, looked up): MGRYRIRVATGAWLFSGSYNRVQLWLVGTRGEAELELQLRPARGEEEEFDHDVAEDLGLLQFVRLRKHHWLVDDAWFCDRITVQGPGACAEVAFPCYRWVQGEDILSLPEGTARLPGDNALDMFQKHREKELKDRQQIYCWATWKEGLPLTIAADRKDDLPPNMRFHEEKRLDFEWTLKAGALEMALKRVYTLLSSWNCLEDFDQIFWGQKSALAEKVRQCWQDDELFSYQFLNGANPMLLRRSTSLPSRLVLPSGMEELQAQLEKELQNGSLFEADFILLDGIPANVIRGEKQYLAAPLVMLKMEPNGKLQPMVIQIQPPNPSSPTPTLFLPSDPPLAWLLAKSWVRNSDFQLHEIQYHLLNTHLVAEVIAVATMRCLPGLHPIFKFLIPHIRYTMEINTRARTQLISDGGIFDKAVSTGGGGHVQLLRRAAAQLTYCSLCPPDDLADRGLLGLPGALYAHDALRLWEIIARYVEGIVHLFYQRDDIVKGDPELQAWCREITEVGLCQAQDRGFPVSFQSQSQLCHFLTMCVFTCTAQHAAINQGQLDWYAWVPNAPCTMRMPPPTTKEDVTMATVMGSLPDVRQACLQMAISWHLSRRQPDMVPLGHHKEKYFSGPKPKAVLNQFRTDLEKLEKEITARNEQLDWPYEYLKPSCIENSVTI
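Purified human 12hLO at 150 nM in 25 mM Hepes, 0.01% Triton X-100, pH 7.0, preincubated 15 min at room temperature with compound. Reaction started with 40 uM arachidonic acid, 30 min at room temperature. Hydroperoxide measured by Fe-xylenol orange, 573/405 nm absorbance ratio.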
MCF10A rereplic – inducers of DNA re-replication in MCF 10A breast cells. MCF 10A DNA re-replication, Hoechst nuclear intensity, 48 h. Potency, µM (top dose mostly 46.1 µM), for inactives: top-dose activity, positive = re-replication, usual class: activators. actives 2.9% (n = 350,000); further: % of control where 0% means no effect; nearly all actives have a fitted effect of over 50% in size
KB-V1 cytotox – kills drug-selected multidrug resistant KB-V1 cells | KB-V1 MDR cells viability, CellTiter-Glo, 72 h | AID 1347076 | actives 3.4% (n = 400,000) | Potency, µM (top dose mostly 46.1 µM), usual class: cytotoxic; further: on the % scale 0 is the no-effect control and ±100 the full control effect; nearly all actives have a fitted effect of over 60% in size
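KB-V1 cells (P-gp-expressing MDR subline of KB-3-1) in phenol-red-free DMEM with 10% FBS were exposed to library compounds over a concentration series for 72 h at 37 degrees C. Viability read by CellTiter-Glo luminescence; concentration-effect curves fitted after normalization.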
SW480 rerep – inducers of DNA re-replication in SW480 colon cancer cells. Potency, µM (doses to about 46.1 µM), without a hit: at the highest dose re-replication activation, usual class: activators. SW480 DNA re-replication, Hoechst DNA content imaging, 48 h. actives 1.8% (n = 340,000); further: % of control where 0% means no effect; nearly all actives have a fitted effect of over 55% in size
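Image-based DNA-content assay: after two days of treatment, nuclei were labelled with the DNA dye Hoechst and imaged, and hits were compounds raising the count of nuclei showing high fluorescence intensity.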
KB-3-1 tox – KB-3-1 parental cell cytotoxicity | KB-3-1 viability, CellTiter-Glo ATP luminescence, 72 h | Potency, µM (doses to about 46.1 µM), most hits filed as cytotoxic | actives 1.4% (n = 400,000); further: on the % scale 0 is the no-effect control and ±100 the full control effect; nearly all actives have a fitted effect of over 60% in size
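Cytotoxicity measured as CellTiter-Glo luminescence after 72 h at 37 C. Compound titrations were pinned onto drug-naive KB-3-1 parental adenocarcinoma cells grown in DMEM with 10% FBS, and normalized data fitted to concentration-response curves.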
* = called active by the depositor; [ ] = remark or other dose. Shown are actives, neighbours in structure and some others; about 5.8% of the full set was active somewhere. Unless noted, the call rests on the fitted dose curve; in most records, active means well fitted curve in the direction sought with a large enough effect; inconclusive means small, poorly fitted or top-dose-only effect, or another doubt; inactive means no such curve, though single readings can be large; an effect the other way counts as inactive or inconclusive. Potency means the concentration at half of the fitted maximal effect.

Screening O=C(NC1CCCCC1)N1CCc2ccccc2C1 returned PINK1 expr mod -0.1%, 12-LOX inh -7.2%, MCF10A rereplic -1.9%, KB-V1 cytotox inactive, SW480 rerep -0.7% and KB-3-1 tox inactive.
`COc1ccccc1-c1cnc(C(O)c2ccccc2)[nH]1` (stereo unspecified) gave PINK1 expr mod -0.3%, 12-LOX inh -6.5%, KB-V1 cytotox inconclusive and KB-3-1 tox inactive.
For CC1=C(C(=O)OCc2ccccc2)C(c2cccc([N+](=O)[O-])c2)NC(=O)N1C (stereo unspecified) the results were PINK1 expr mod -0.4%, 12-LOX inh -12.8%, MCF10A rereplic 0.82µM*, KB-V1 cytotox inconclusive, SW480 rerep -59.2% and KB-3-1 tox inactive.
For Cc1nn(C)c(C)c1NC(=O)c1c(Br)cnn1C the results were 12-LOX inh 21.1%.
CCc1c(C)sc(NC(=O)c2cc(-c3cccc(Cl)c3)on2)c1C#N was read as PINK1 expr mod 1.9% and 12-LOX inh -17.6%.
For CCOc1ccc(-c2nc(CN3CCCC(O)C3)cs2)cc1OC (stereo unspecified) the results were 12-LOX inh 24.6%.
For CN(C(=O)COC(=O)c1c2c(nc3ccccc13)/C(=C/c1cccc([N+](=O)[O-])c1)CCC2)C1CCS(=O)(=O)C1 (stereo unspecified) the results were PINK1 expr mod 2.7%, 12-LOX inh -28.8%, MCF10A rereplic inconclusive, KB-V1 cytotox inconclusive, SW480 rerep -2.4% and KB-3-1 tox 5.8µM*.
For Cn1cccc1/C=N/n1c(-c2ccc(C(C)(C)C)cc2)n[nH]c1=S the results were PINK1 expr mod 7.8%, 12-LOX inh 25.1µM*, MCF10A rereplic inconclusive, KB-V1 cytotox inactive, SW480 rerep 0.7% and KB-3-1 tox inactive.
For C=CCn1c(SCc2nc3ccccc3o2)nc2ccccc2c1=O the results were 12-LOX inh 36.6%.
COc1cc(C(=O)Nc2nc(-c3ccc(F)cc3)cs2)ccc1OCC(=O)N1CCOCC1 was read as PINK1 expr mod -1.1%, 12-LOX inh -12.8%, MCF10A rereplic 23.1µM*, KB-V1 cytotox inactive, SW480 rerep 0.5% and KB-3-1 tox inactive.
O=C(c1nccc2ccccc12)N1CCC(N2C(=O)C(OCC3CC3)C23CCCCC3)CC1 (stereo unspecified) was read as 12-LOX inh 17.6%.
Screening Cc1c(C(=O)O)sc2nc(/C=C/c3cccc(F)c3)[nH]c(=O)c12 returned PINK1 expr mod 3.0%, 12-LOX inh 78.1%, MCF10A rereplic 18.4µM*, KB-V1 cytotox inactive, SW480 rerep -2.1% and KB-3-1 tox inactive.
CC(=O)Nc1ccc(C(C#N)=Cc2ccc(N(C)CCC#N)cc2)cc1 was read as PINK1 expr mod 0.7%, 12-LOX inh 4.4%, KB-V1 cytotox inconclusive and KB-3-1 tox inactive.
`O=C1C=C(N2CCOCC2)c2ccccc2C1=O` gave PINK1 expr mod -0.5%, 12-LOX inh -25.5%, MCF10A rereplic inconclusive, KB-V1 cytotox inconclusive, SW480 rerep 2.91µM* and KB-3-1 tox inconclusive.
CCNc1ncc2nc(-c3cn(C)c4ccccc34)c(=O)n(-c3ccc(OC)cc3)c2n1 was read as PINK1 expr mod 28.2µM* and 12-LOX inh 0.0%.
For CCc1c(C)sc(NC(=O)c2cc(-c3ccc(OC)c(OC)c3)on2)c1C#N the results were PINK1 expr mod 1.0%, 12-LOX inh -4.9%, MCF10A rereplic 5.17µM*, KB-V1 cytotox inactive, SW480 rerep 1.5% and KB-3-1 tox inactive.
For O=C(COc1ccc(F)cc1)N1CCC2(CC1)NC(=O)N(c1ccccc1Cl)N2 the results were 12-LOX inh 1.41µM*.
COc1cc(CNc2ccc(N3CCOCC3)cc2)ccc1OCC(=O)NC(C)(C)C was read as PINK1 expr mod -0.3%, 12-LOX inh 0.0%, MCF10A rereplic 5.4%, KB-V1 cytotox inactive, SW480 rerep -8.9% and KB-3-1 tox inactive.
For C=C(C)CNC(=S)NNC(=O)c1ccncc1 the results were PINK1 expr mod 0.5%, 12-LOX inh 43.7%, MCF10A rereplic 0.3%, KB-V1 cytotox inconclusive, SW480 rerep -2.6% and KB-3-1 tox inactive.
For CN(C(=O)COc1ccccc1C(=O)NCCc1ccccc1)c1ccccc1 the results were PINK1 expr mod 5.5%, 12-LOX inh 5.0%, MCF10A rereplic 17.8%, KB-V1 cytotox 5.17µM*, SW480 rerep 2.0% and KB-3-1 tox inactive.
Screening COc1ccc(C(C)=O)c(OCc2cc(OC)c(Br)cc2OC)c1 returned 12-LOX inh -16.6%.
Screening COc1cc(C(=O)Nc2nc(-c3cc(C)ccc3C)c(C)s2)ccc1OCC(=O)Nc1ccc(F)cc1 returned PINK1 expr mod 11.6%, 12-LOX inh -21.9%, MCF10A rereplic inconclusive, KB-V1 cytotox inconclusive, SW480 rerep -6.6% and KB-3-1 tox inactive.
Cn1c(=O)c2c(nc(Sc3ncccn3)n2Cc2ccccc2Cl)n(C)c1=O was read as PINK1 expr mod -4.2%[38.3 µM], 12-LOX inh 1.3%, MCF10A rereplic inconclusive, KB-V1 cytotox 23.1µM*, SW480 rerep -12.6% and KB-3-1 tox inactive.
For O=C(Nc1ccc2nc(SCc3cccc4ccccc34)sc2c1)c1ccc(Cl)cc1 the results were 12-LOX inh 28.2µM*.
Screening O=C(Nc1ccccc1N1CCCCC1)c1ccc(-c2ccc(Cl)cc2)o1 returned PINK1 expr mod 9.3%, 12-LOX inh 1.9%, MCF10A rereplic inconclusive, KB-V1 cytotox 20.6µM*, SW480 rerep 2.91µM* and KB-3-1 tox 8.2µM*.
CCOc1ccc(Cl)cc1/C=C1/C(=O)ON=C1C was read as PINK1 expr mod 6.8%, 12-LOX inh inconclusive, MCF10A rereplic 1.2%, KB-V1 cytotox inactive, SW480 rerep -11.5% and KB-3-1 tox inactive.
Screening Cc1ccn2c(NC(=O)C(C)(C)Oc3ccc(Cl)cc3)c(-c3cccs3)nc2c1 returned PINK1 expr mod 2.0%, 12-LOX inh -17.2%, MCF10A rereplic inconclusive, KB-V1 cytotox inactive, SW480 rerep 0.4% and KB-3-1 tox 25.9µM*.
Screening COc1ccc2nc(C)cc(N/N=C/c3ccc(F)cc3)c2c1 returned PINK1 expr mod -1.1%, 12-LOX inh inconclusive, MCF10A rereplic 23.1µM*, KB-V1 cytotox inconclusive, SW480 rerep 16.4µM* and KB-3-1 tox 25.9µM*.

Screens as filed in PubChem BioAssay.
